Experimental data reported in PubChem BioAssay AID1159580 (chemical genetic matrix, 2015).
The campaign covered roughly 5,500 compounds. About 2,000 (36%) were called active. Roughly 18% stayed inconclusive and do not appear here. No stated cut-off is given here; in the data, active means normalized growth mostly below about 0.91 (no sharp cut-off); inconclusive means no clear call, values can overlap the other calls; inactive means mostly above about 0.92. This is one part of the list.

Test: chemical genetic growth profiling, strain panel (AID 1159580);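 further: tested at 20 µM; growth read once vehicle control cultures reached saturation at 30 °C; 1 = growth at the plate median or of vehicle wells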
Settings: growth OD

Measured: normalized growth

C=C(C)[C@H]1CC=C(C(=O)O)CC1
active: S. cerevisiae deletion strains, locus YKL068W, stronger effect = lower value 0.858 | S. cerevisiae deletion strains, locus YKL085W, strain MDH1 (second series), stronger effect = lower value 0.84 | S. cerevisiae deletion strains, locus YKL085W, strain MDH1, stronger effect = lower value 0.84 | S. cerevisiae deletion strains, locus YKR001C, strain vps1, stronger effect = lower value 0.858 | S. cerevisiae deletion strains, locus YLR113W, strain HOG1, stronger effect = lower value 0.658 | S. cerevisiae deletion strains, locus YNL183C, strain NPR1, stronger effect = lower value 0.743 | S. cerevisiae deletion strains, locus YNL248C, strain rpa49, stronger effect = lower value 0.803 | S. cerevisiae deletion strains, locus YNL250W, strain rad50, stronger effect = lower value 0.852 | S. cerevisiae deletion strains, locus YNL271C, strain bni1, stronger effect = lower value 0.876 | S. cerevisiae deletion strains, locus YNL298W, strain CLA4, stronger effect = lower value 0.814 | S. cerevisiae deletion strains, locus YOR184W, strain ser1, stronger effect = lower value 0.862 | S. cerevisiae deletion strains, locus YOR231W, strain MKK1, stronger effect = lower value 0.761 | S. cerevisiae deletion strains, locus YPL256C, strain CLN2, stronger effect = lower value 0.71 | S. cerevisiae deletion strains, locus YPR141C, strain kar3, stronger effect = lower value 0.751 | S. cerevisiae deletion strains, locus YPR163C, strain tif3, stronger effect = lower value 0.911
inactive: S. cerevisiae deletion strains, locus YKL160W, strain elf1, stronger effect = lower value 0.969 | S. cerevisiae deletion strains, locus YKL190W, strain CNB1, stronger effect = lower value 1.01 | S. cerevisiae deletion strains, locus YKR026C, strain gcn3, stronger effect = lower value 0.98 | S. cerevisiae deletion strains, locus YKR091W, strain srl3, stronger effect = lower value 0.995 | S. cerevisiae deletion strains, locus YLL001W, strain dnm1, stronger effect = lower value 0.944 | S. cerevisiae deletion strains, locus YLL026W, stronger effect = lower value 0.97 | S. cerevisiae deletion strains, locus YLL041C, strain sdh2, stronger effect = lower value 0.998 | S. cerevisiae deletion strains, locus YLR027C, strain aat2, stronger effect = lower value 0.933 | S. cerevisiae deletion strains, locus YLR039C, strain RIC1, stronger effect = lower value 0.971 | S. cerevisiae deletion strains, locus YLR058C, strain SHM2, stronger effect = lower value 0.996 | S. cerevisiae deletion strains, locus YLR102C, strain apc9, stronger effect = lower value 0.966 | S. cerevisiae deletion strains, locus YLR221C, strain rsa3, stronger effect = lower value 0.907 | S. cerevisiae deletion strains, locus YLR258W, strain gsy2, stronger effect = lower value 0.982 | S. cerevisiae deletion strains, locus YLR262C, strain YPT6 (second series), stronger effect = lower value 0.979 | S. cerevisiae deletion strains, locus YLR262C, strain YPT6, stronger effect = lower value 0.977 | S. cerevisiae deletion strains, locus YLR268W, strain sec22, stronger effect = lower value 0.948 | S. cerevisiae deletion strains, locus YLR320W, strain mms22, stronger effect = lower value 0.962 | S. cerevisiae deletion strains, locus YLR330W, strain CHS5, stronger effect = lower value 0.99 | S. cerevisiae deletion strains, locus YLR342W, strain FKS1 (second series), stronger effect = lower value 0.852 | S. cerevisiae deletion strains, locus YLR342W, strain FKS1, stronger effect = lower value 0.976 | S. cerevisiae deletion strains, locus YLR357W, strain rsc2, stronger effect = lower value 0.932 | S. cerevisiae deletion strains, locus YLR370C, strain arc18, stronger effect = lower value 0.989 | S. cerevisiae deletion strains, locus YLR371W, strain rom2, stronger effect = lower value 0.949 | S. cerevisiae deletion strains, locus YLR384C, strain iki3, stronger effect = lower value 0.986 | S. cerevisiae deletion strains, locus YLR418C, strain cdc73, stronger effect = lower value 0.982 | S. cerevisiae deletion strains, locus YML016C, strain PPZ1, stronger effect = lower value 1.02 | S. cerevisiae deletion strains, locus YML032C, strain rad52, stronger effect = lower value 0.919 | S. cerevisiae deletion strains, locus YML120C, strain ndi1, stronger effect = lower value 0.986 | S. cerevisiae deletion strains, locus YML124C, strain tub3, stronger effect = lower value 0.964 | S. cerevisiae deletion strains, locus YMR058W, strain fet3, stronger effect = lower value 0.96 | S. cerevisiae deletion strains, locus YMR078C, strain ctf18, stronger effect = lower value 0.956 | S. cerevisiae deletion strains, locus YMR125W, strain sto1, stronger effect = lower value 1.03 | S. cerevisiae deletion strains, locus YMR129W, stronger effect = lower value 0.991 | S. cerevisiae deletion strains, locus YMR205C, strain PFK2, stronger effect = lower value 1.02 | S. cerevisiae deletion strains, locus YMR223W, strain ubp8, stronger effect = lower value 0.917 | S. cerevisiae deletion strains, locus YMR231W, strain pep5, stronger effect = lower value 0.988 | S. cerevisiae deletion strains, locus YMR263W, strain SAP30, stronger effect = lower value 0.952 | S. cerevisiae deletion strains, locus YMR307W, strain GAS1, stronger effect = lower value 0.821 | S. cerevisiae deletion strains, locus YNL067W, strain RPL9B, stronger effect = lower value 0.908 | S. cerevisiae deletion strains, locus YNL071W, strain lat1, stronger effect = lower value 0.991 | S. cerevisiae deletion strains, locus YNL128W, strain TEP1, stronger effect = lower value 0.996 | S. cerevisiae deletion strains, locus YNL153C, strain GIM3, stronger effect = lower value 0.924 | S. cerevisiae deletion strains, locus YNL209W, strain ssb2, stronger effect = lower value 0.992 | S. cerevisiae deletion strains, locus YNL233W, strain BNI4, stronger effect = lower value 0.955 | S. cerevisiae deletion strains, locus YNL307C, strain MCK1, stronger effect = lower value 0.912 | S. cerevisiae deletion strains, locus YNL322C, strain KRE1 (second series), stronger effect = lower value 0.912 | S. cerevisiae deletion strains, locus YNL322C, strain KRE1, stronger effect = lower value 1 | S. cerevisiae deletion strains, locus YNR049C, strain mso1, stronger effect = lower value 0.971 | S. cerevisiae deletion strains, locus YNR052C, strain pop2, stronger effect = lower value 0.921 | S. cerevisiae deletion strains, locus YOL006C, strain TOP1, stronger effect = lower value 0.97 | S. cerevisiae deletion strains, locus YOL012C, strain htz1 1.09 | S. cerevisiae deletion strains, locus YOL147C, strain pex11, stronger effect = lower value 0.976 | S. cerevisiae deletion strains, locus YOR001W, strain rrp6, stronger effect = lower value 0.894 | S. cerevisiae deletion strains, locus YOR061W, strain CKA2, stronger effect = lower value 0.971 | S. cerevisiae deletion strains, locus YOR069W, strain VPS5, stronger effect = lower value 1 | S. cerevisiae deletion strains, locus YOR070C, strain gyp1, stronger effect = lower value 0.963 | S. cerevisiae deletion strains, locus YOR080W, strain dia2, stronger effect = lower value 0.971 | S. cerevisiae deletion strains, locus YOR083W, strain WHI5, stronger effect = lower value 0.934 | S. cerevisiae deletion strains, locus YOR106W, strain vam3, stronger effect = lower value 0.967 | S. cerevisiae deletion strains, locus YOR136W, strain idh2, stronger effect = lower value 0.966 | S. cerevisiae deletion strains, locus YOR144C, strain elg1, stronger effect = lower value 0.946 | S. cerevisiae deletion strains, locus YOR265W, strain rbl2, stronger effect = lower value 1.01 | S. cerevisiae deletion strains, locus YOR270C, strain vph1, stronger effect = lower value 0.959 | S. cerevisiae deletion strains, locus YOR290C, strain snf2, stronger effect = lower value 0.95 | S. cerevisiae deletion strains, locus YOR316C, strain cot1, stronger effect = lower value 0.978 | S. cerevisiae deletion strains, locus YPL051W, strain arl3, stronger effect = lower value 0.964 | S. cerevisiae deletion strains, locus YPL078C, strain atp4, stronger effect = lower value 0.959 | S. cerevisiae deletion strains, locus YPL106C, strain sse1, stronger effect = lower value 0.967 | S. cerevisiae deletion strains, locus YPL240C, strain hsp82, stronger effect = lower value 0.989 | S. cerevisiae deletion strains, locus YPL241C, strain CIN2, stronger effect = lower value 1.01 | S. cerevisiae deletion strains, locus YPR119W, strain clb2, stronger effect = lower value 0.981 | S. cerevisiae deletion strains, locus YPR167C, strain met16, stronger effect = lower value 0.929 | S. cerevisiae deletion strains, strain wtn01, stronger effect = lower value 0.904 | S. cerevisiae strains, strain wild type, stronger effect = lower value 0.999
